HPGD block – qHTS Assay for Inhibitors of HPGD (15-Hydroxyprostaglandin Dehydrogenase); Potency, µM, for the others: at the top dose activity change, negative = inhibition, most hits filed as inhibitors; purified HPGD, NADH fluorescence kinetic, PGE2 substrate; 4.3% of 150,000 active; AID 894, 2007; active = well fitted inhibition curve with a large enough effect, not every such curve was filed as active; inconclusive = small, poorly fitted or top-dose-only effect, or another doubt; inactive = no such curve, though single readings can be large or run the other way; note: potency is the fitted concentration of half-maximal effect; % is set by controls: 0 for no effect and ±100 for the full control effect
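20 nM HPGD preincubated 15 min at room temperature with compound in 50 mM Tris-HCl pH 8, 0.01% Tween 20. Started with 1 mM NAD+ and 30 uM prostaglandin E2; NADH fluorescence (360/450 nm) read 5 times over 30-s intervals, last minus first.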
HttQ103 aggreg – qHTS Multiplex Assay to Identify Dual Action Probes in a Cell Model of Huntington: Aggregate Formation (GFP). 1.1% of 220,000 active. Potency, µM (series often up to 46.1 µM), without a hit: top-dose activity change, negative = inhibition, actives largely listed as inhibitors. PC12 HttQ103-GFP aggregates, Acumen cytometry, 40 h; note: potency is the fitted concentration of half-maximal effect; % is set by controls: 0 for no effect and ±100 for the full control effect; nearly all actives have a fitted effect of over 60% in size
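PC12 cells stably carrying ecdysone-inducible HTT exon 1 Q103–GFP were induced with tebufenozide (100 nM final) and treated with library compounds in titration. GFP aggregates in lysates were counted by laser scanning cytometry.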
CBFb-RUNX1 inh – qHTS Assay for Compounds Blocking the Interaction Between CBF-beta and RUNX1 for the Treatment of Acute Myeloid Leukemia | 230,000 tested, under 10 active | Runt-related transcription factor 1 (Homo sapiens) + Core-binding factor subunit beta … | Potency, µM (series often up to 59.8 µM), for inactives: top-dose activity, negative = inhibition, most hits filed as inhibitors | AlphaScreen CBFb-His/RUNX1-biotin binding, biochemical | AID 1477, 2009; note: % of control where 0% means no effect
Target sequence (Q01196 whole entry, looked up): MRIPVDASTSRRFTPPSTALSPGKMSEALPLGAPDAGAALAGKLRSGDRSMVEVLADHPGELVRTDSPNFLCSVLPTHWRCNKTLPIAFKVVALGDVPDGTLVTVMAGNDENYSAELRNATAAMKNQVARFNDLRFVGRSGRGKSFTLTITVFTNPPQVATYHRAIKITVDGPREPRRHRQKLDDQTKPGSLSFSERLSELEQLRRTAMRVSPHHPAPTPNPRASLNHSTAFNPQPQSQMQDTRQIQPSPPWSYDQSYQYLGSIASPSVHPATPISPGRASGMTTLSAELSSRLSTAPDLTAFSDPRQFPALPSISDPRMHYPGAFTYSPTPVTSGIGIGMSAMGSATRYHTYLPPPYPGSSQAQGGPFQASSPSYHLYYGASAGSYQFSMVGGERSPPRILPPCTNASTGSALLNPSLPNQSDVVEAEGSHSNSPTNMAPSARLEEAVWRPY
Target sequence (Q13951 whole entry, looked up): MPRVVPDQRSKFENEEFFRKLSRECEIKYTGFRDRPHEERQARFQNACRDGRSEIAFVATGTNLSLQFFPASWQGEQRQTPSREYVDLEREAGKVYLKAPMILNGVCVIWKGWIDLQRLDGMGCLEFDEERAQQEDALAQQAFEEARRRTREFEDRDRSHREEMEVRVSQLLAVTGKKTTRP
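CBF-beta (His) and RUNX1 (biotin), 30 nM each; 20 min preassociation; + compound, 15 min; + beads 50 ng each (Ni, streptavidin), 90 min; RT; AlphaScreen read.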
HTT cytoprotect – qHTS Multiplex Assay to Identify Dual Action Probes in a Cell Model of Huntington: Cytoprotection (ATP). PC12 HTT-Q103 induced, cytoprotection, ATP luminescence, 40 h. Potency, µM (titrated, usually from 56.4 µM), without a hit: cytoprotection (ATP increase), most hits filed as activators. 0.14% of 230,000 active; note: potency is the fitted concentration of half-maximal effect; % of control where 0% means no effect; nearly all actives have a fitted effect of over 45% in size
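Stable PC12 Q103-GFP cells in serum-supplemented, phenol red-free DMEM; induction by tebufenozide at 100 nM final; compound dose series; cell viability quantified luminescently from ATP.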
PNC assembly inh – High Content Assay for Compounds that inhibit the Assembly of the Perinucleolar Compartment; PC3M PTB-GFP, PNC prevalence imaging, 16 h; hits give low values; activity change (PNC), negative = inhibition, % at 10 µM; 3.1% of 140,000 active; AID 2417, 2010;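 active = readout at or below -70, meaning at least 70% loss of cells showing the perinucleolar compartment, a nuclear body marking cancer cells; inconclusive = readout between -30 and a set limit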;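 note: plate controls were DMSO wells for no effect and camptothecin positive control wells for full effect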
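PC3M cells stably expressing PTB-GFP, 750–1000 cells/well, treated 16 h at 37 °C with compound (23 nl of library stock), in duplicate. After paraformaldehyde fixation and Hoechst stain, imaged at 20x; PNC prevalence scored by image analysis.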
ALDH1A1 block – qHTS Assay for Inhibitors of Aldehyde Dehydrogenase 1 (ALDH1A1). 7.3% of 220,000 active. Purified ALDH1A1, NADH fluorescence, propionaldehyde substrate. Potency, µM (titrated, usually from 75.3 µM), for the others: at the highest dose activity, negative = inhibition, hits mostly inhibitors; active = well fitted inhibition curve with a large enough effect, not every such curve was filed as active; inconclusive = small, poorly fitted or top-dose-only effect, or another doubt; inactive = no such curve, though single readings can be large or run the other way;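 note: potency is the fitted concentration of half-maximal effect; plate controls were no enzyme wells and a reference inhibitor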
Starred values were filed as active, the others as inactive; u = inconclusive; x = no result shown; [ ] = another dose, or the depositor's remark. Most compounds without a hit are left out; they make up all but 11% or so of the library. Unless noted, calls come from the whole dose curve; as a rule, active = well fitted curve in the direction sought with a large enough effect; inconclusive = small, poorly fitted or top-dose-only effect, or another doubt; inactive = no such curve, though single readings can be large; an effect the other way counts as inactive or inconclusive.

SMILES	HPGD block	HttQ103 aggreg	CBFb-RUNX1 inh	HTT cytoprotect	PNC assembly inh	ALDH1A1 block
CC1CCC2C(=O)OC(CN3C(=O)c4ccccc4C3=O)CN2C1c1ccc(Br)cc1 (configuration not stated)	x	x	6.2%[13.1 µM]	-2.6%[10 µM]	x	u
C=CCN1C(=O)S/C(=C/c2ccsc2)C1=O	-24.1%	-25.0%	0.8%	-1.5%[10 µM]	-9.6	12.6µM*
O=S(=O)(c1ccc(Cl)c(NC(=S)Nc2ccccc2N2CCOCC2)c1)N1CCOCC1	-7.6%	13.0%	-9.8%	24.8%[10 µM]	u	20µM*
CN(C)c1ccc(C2C=C(c3ccc(Cl)cc3OC(F)F)Nc3ncnn32)cc1 (configuration not stated)	-9.5%	-0.5%	1.7%	-14.6%[10 µM]	35.2	20µM*
Cc1cc(C)c(NC(N)=S)c(C)c1	x	22.5%[9.22 µM]	0.5%	11.9%[10 µM]	x	x
CN=C1CC(C)(C)CC(=O)/C1=C(/O)CCCN1C(=O)c2ccccc2C1=O	x	-7.9%	2.0%	-34.2%	x	u
O=C(COC(=O)C1CC2C=CC1C2)Nc1ccc2c(c1)OC(F)(F)O2 (configuration not stated)	-14.3%	14.5%	-2.4%	-18.9%[10 µM]	-100.0*	u
Cn1c2c(c(=O)c3ccccc31)C[C@@H](O)C(C)(C)O2	-14.4%	x	-4.6%	11.0%	x	-0.2%
Cc1ccc(S(=O)(=O)N(CCCO)CC(O)CON=C2c3ccccc3-c3ccccc32)cc1 (configuration not stated)	-9.5%	u	-10.4%	-1.1%[10 µM]	32.2	8.91µM*
OB(O)c1ccc(Br)cc1	-3.6%	x	18.0%	-47.8%	x	2.7%
O=C1N/C(=N\N=C\c2cccnc2)SC1Cc1ccc(SC(F)F)cc1 (configuration not stated)	-21.3%	5.62µM*	-6.3%	-68.1%[10 µM]	-23.5	-6.5%
CCc1nc2sc3c(c2c(=O)n1NC(=O)CCl)CCCC3	-4.2%	5.1%	4.4%	2.8%	u	12.6µM*
CC1CCCCN1C(=O)c1cc(F)c(F)cc1Cl (configuration not stated)	20µM*	1.9%	9.7%	-20.0%[0.074 µM]	u	-6.7%
Cc1ccc(S(=O)(=O)N(C(=O)c2ccco2)c2cc3sc(=O)oc3c3ccccc23)cc1	u	u	-27.2%	x	2.0	31.6µM*
CN1CCN(C(=O)C(C(=O)c2ccc(F)cc2)n2ccccc2=O)CC1 (configuration not stated)	-6.4%	10.0%	-1.0%	20.5%	1.8	4.3%
COc1ccc(N2C(S)=C(C#N)C(=O)NC2c2ccc(OC)c(OC)c2)cc1 (configuration not stated)	x	9.6%[9.22 µM]	4.5%	2.4%[10 µM]	x	u
CC(C)NC(=O)C1CCN(C(=O)c2cc3sccc3n2Cc2ccc(F)cc2)CC1	-0.1%	u	-0.3%	0.8%[10 µM]	-21.7	12.6µM*
Cc1ccsc1/C=N/n1c(-c2ccccn2)n[nH]c1=S	28.2µM*	-0.1%	-5.2%	x	u	u
COc1ccc(CN(C(=O)c2cnccn2)C(C(=O)NC(C)(C)C)c2cc(OC)c(OC)c(OC)c2)cc1 (configuration not stated)	-1.0%	-1.3%	2.8%	-6.4%[10 µM]	-94.9*	-0.6%
CC(c1ccccc1)C1CC(=O)N(Cc2ccco2)C1=O (configuration not stated)	-12.8%	-10.1%	5.1%	0.4%	u	8.91µM*
COc1ccc(CCNCC(=O)Nc2ccc(C)c(S(=O)(=O)N(C)C)c2)cc1OC	x	-11.0%[9.22 µM]	1.7%	10.3%[10 µM]	x	15.8µM*
Cc1ccc(N2C(=O)C3CC(c4ccccc4)=C4C5C=CC(C6C(=O)N(c7ccc(C)cc7C)C(=O)C56)C4C3C2=O)c(C)c1 (configuration not stated)	-3.7%	16.3%	-8.9%	2.7%	-29.7	8.1%
Cc1ccc(N/N=C(\Cc2nc3ccccc3[nH]2)c2ccccc2)cc1	u	u	-17.5%	-0.1%[1.9 µM]	0.1	10µM*
Cc1nnc(SCC(=O)c2cc(C)n(-c3c(C)n(C)n(-c4ccccc4)c3=O)c2C)s1	-7.2%	-12.7%	0.3%	16.3%	-0.7	-0.5%
CCCc1cc(=O)n2[nH]c(-c3ccc(C)cc3)cc2n1	u	25.3%	1.7%	-32.4%	-3.0	u
CC(C)(CO)NC(=S)NCc1ccco1	x	-3.3%[9.22 µM]	5.4%	-8.1%[10 µM]	x	u
C=C1CC[C@@H](O)C/C1=C/C=C1\CCC[C@]2(C)[C@@H]1CC[C@H]2[C@@H](C)/C=C\[C@@H](C)C(C)C	x	x	x	-23.0%	x	x
CO[C@@H]1/C=C\O[C@@]2(C)Oc3c(C)c(O)c4c(c3C2=O)C(=N[C@H]2CC[C@H](O)O[C@@H]2C)C=C(NC(=O)/C(C)=C\C(=O)[C@@H]2C[C@@H]2[C@@H](O)[C@H](C)[C@@H](O)[C@H](C)[C@H](OC(C)=O)[C@@H]1C)C4=O	-29.2%	x	x	-8.9%[10 µM]	x	-12.8%[13.5 µM]
